The text below walks through data of paper PMC12136788.

Numbering of substitutions follows the chain as printed. The full ranking holds about 5,800 sequences; the median of “enrichment r” is about 0.68, and the highest 2% start at about 11. The sample holds the highest values, similar sequences and a random draw of the others, so the mix is not that of the screen.

Sequences and labels used below:
B1: ENSG00000198589:be:win_8001|CDS|ENSG00000198589|bound_else_gene|NA|bound_elsewhere_windowed (ssRNA)
RNA: GGGAGUUCUACAGUCCGACGAUCUGGAGAUAACCCAGGCAGUGAGACUGCUGCUCCUCGGGCCAUUUUGACCGGCCAUGACUAUGAGGUCACAUGUGCUGCGGUGUGUGCGGAGCUAGGCCUGGUGUUGAGUGGUUCACAAGACAACAGAGGAUUGAGCAUCA
B2: chr2:231108229:231108516:-|three_prime_utr|ENSG00000135914|control|control|control (ssRNA)
RNA: GGGAGUUCUACAGUCCGACGAUCAAGAAUAUCUAAUUUUCCUAAUUUGGACAAGAUUAUUCCAUGAGGAAAAUAAUUUUAUAUAGCUACAAAUGAAAACAAUCCAGCACUCUGGUUAAAUUUUAAGGUAUUCGAAUGAAAUAACAACAGAGGAUUGAGCAUCA
B3: chr5:113594843:113594944:+|3pUTR|ENSG00000047188|msi1|FALSE|bound_elsewhere (ssRNA)
RNA: GGGAGUUCUACAGUCCGACGAUCCAACAUAAAAUCUUGAGAACCUUCUACUUUCUCUGGGAAAGCAUUAUAUAGUGGUGCAUUAGUUUAGAAAGUCAGCUAUGAUUUUGCCUAUAGUUCUAGUUAUUAGCUUUGGGGUUUUCUCAACAGAGGAUUGAGCAUCA
B4: chr3:49657245:49657349:+|CDS|ENSG00000164061|unk|total|mutant (ssRNA)
RNA: GGGAGUUCUACAGUCCGACGAUCCAGCCGCCGUGGCAUCAAGAAGCGGCACUCCAUGCCACGCCUGCGGGAUGCCUGUGAGCCCGAGUCUGGGACUGAGCCCUGUGUGGUCAGGAGGAUUGCCGACAGCAGCGUGCAGACAGACAACAGAGGAUUGAGCAUCA
B5: chr1:193014253:193014354:-|3pUTR|ENSG00000116750|unk|total|mutant (ssRNA)
RNA: GGGAGUUCUACAGUCCGACGAUCUUAACCGGUAUAAGGAUUUUUCUUAUUAAUCUAAUAAAAUUCCUUAACCGGAAUUUCCACCGCUUAAGAGUGGUUUAUUUUAUCUGCAUCUUCUUUGGUGAUUGCAAAUCCCUUGUGAUACAACAGAGGAUUGAGCAUCA
B6: chr1:45660322:45660423:-|5pUTR|ENSG00000159592|unk|FALSE|unique (ssRNA)
RNA: GGGAGUUCUACAGUCCGACGAUCUCCCCUUCCCCCCUUCCCCUUUUCCCCUUUCCCCUUUUGGAAACGUGUCAGGAACCAAAUAGUUUAAGAUGAGCAGUUGAGGGGACUGAGAGAGUGAUCGACACAGAACCUGGCUUCUUCCAACAGAGGAUUGAGCAUCA
B7: ENSG00000070961:be:win_3901|3pUTR|ENSG00000070961|bound_else_gene|NA|bound_elsewhere_windowed (ssRNA)
RNA: GGGAGUUCUACAGUCCGACGAUCAAGUGACCUGUGGAUCAUCAGUAGUACCCAAGCAUGGUCCUGAACAGUGUAUUAGCAGAGCUUUAGUUUAUCUCAGUCCUGGAUGGGAGAGAGAGGGAGGAGUAAAACUGGGCAAGACAACAACAGAGGAUUGAGCAUCA
B8: chr11:95167508:95167609:-|3pUTR|ENSG00000149212|unk|FALSE|unique (ssRNA)
RNA: GGGAGUUCUACAGUCCGACGAUCAAUAAUGGAGACUGAAUGAGGCGGUUUGUAUUAAAUUAUAUGCCAUGAAGUGUUCAUUUUAGCUUUAACCUAAUUAUGACUGUACCACCAUGAAGUACAGAAUGAAAAAUUAUAUAUAUGCAACAGAGGAUUGAGCAUCA
B9: ENSG00000136451:be:win_3801|3pUTR|ENSG00000136451|bound_else_gene|NA|bound_elsewhere_windowed (ssRNA)
RNA: GGGAGUUCUACAGUCCGACGAUCACCCCUAAGCUAGAAUGUGGUUGUCAGAACCCUGAAAGUAUUAGUUCUAAAAAAAAAAAGAUAUAUACUAGAAGUAAUUGUUUUAUCAAUUCAUUGUAUAAUAAACAGGAGUGAGACUUCCAACAGAGGAUUGAGCAUCA
B10: chr8:30843048:30843149:-|CDS|ENSG00000133863|unk|FALSE|unique (ssRNA)
RNA: GGGAGUUCUACAGUCCGACGAUCGGAUACUAUAAUUGCUUCCAGAAAGUCAGAUCAUCCAAUAAACGAAGCAACAAUUAGCAUAGAAAAUUCUAAAUUUAACAGUAAUUUGCUUGCACACCCAGAUAUUUGUUGUAUUAGUGACAACAGAGGAUUGAGCAUCA
B11: chr8:80500255:80500365:+|CDS|ENSG00000205189|unk|FALSE|unique (ssRNA)
RNA: GGGAGUUCUACAGUCCGACGAUCGAAAAACCAAACUACAAAAAGAUUUAUUUAUAAUAUUCCACCUAAUAAUGAAACGAAUUUAGAAGAUUGCUCAGUAAUGCAGCCACCUGUUGCCUAUCCAGAAGAAAAUACACUACUCAUCAACAGAGGAUUGAGCAUCA
B12: chr2:42328916:42329027:+|CDS|ENSG00000143924|unk|total|mutant (ssRNA)
RNA: GGGAGUUCUACAGUCCGACGAUCAGAAGGAUCUGAUGGGACAGAUAUCAAUGCACUGGUGCGAUCCCACAACCGAAAGGUGACCGCUGUUGCCGAUGACUUUUGUAAAGUCCAUCUGUUUCAGUAUCCCUGCUCCAAAGCAAACAACAGAGGAUUGAGCAUCA
B13: chr6:52279506:52279615:-|CDS|ENSG00000112118|unk|total|mutant (ssRNA)
RNA: GGGAGUUCUACAGUCCGACGAUCUGAGUGUGGCAUUUUUAAGACAGGACGGAGAUCACUCUGUCCCUCUGUGUGCCUUUUUCCCGGAUGAGGAGAACAAUCCCCUUGAGACAGAAUAUGGCCUUUCUGUCUACAAGGAUCACCCAACAGAGGAUUGAGCAUCA
B14: chr1:17067933:17068034:-|3pUTR|ENSG00000117115|msi1|FALSE|unique (ssRNA)
RNA: GGGAGUUCUACAGUCCGACGAUCACAUAAGGACCCUGGCCUACCCUCCAGCCCAACAGCCAGUUCUGGGUCAGCUGCCAACUUAGGGGUGGUUUGAUUAUCCCAUUGAAAUUCACCAGUGCCUUUGCCAAAGACCCUCUCAUUCAACAGAGGAUUGAGCAUCA
B15: chr12:104760787:104760888:+|3pUTR|ENSG00000171310|unk|FALSE|unique (ssRNA)
RNA: GGGAGUUCUACAGUCCGACGAUCUUCUUUUCUAAUGGCAUUGAAACUUUAAAAAAAAUGGAUUCAACUGUUUUUGCAGAAUGUAGAAAGUAUUCUGUGUCCUUGGUUAAAGAAAUCCACUUGUGAAGUGUGCCUGGAAAAUGACAACAGAGGAUUGAGCAUCA
B16: chr2:227556236:227556337:+|3pUTR|ENSG00000173744|msi1|FALSE|bound_elsewhere (ssRNA)
RNA: GGGAGUUCUACAGUCCGACGAUCUGUUGAAUGCCUUUUUGCAAUGAUGACUGAGUUGUUAUCAUAGUAUUUUAAAACCUGUAUAGUGUUUUAGACUUGUUAAAACAUUGCUGUCUAGUGUACAUCUAGCUAAAAGUGUGGUUUCAACAGAGGAUUGAGCAUCA
B17: chr17:80395157:80395266:+|3pUTR|ENSG00000173821|unk|FALSE|bound_elsewhere (ssRNA)
RNA: GGGAGUUCUACAGUCCGACGAUCCUUCAAAGCCUUAACUGUCAAAUCUUGCAUUAUCUUGUUUGUACAGAAAUAUACUGGCCUAGCAGAGGCAAAAAAAAAAAAAAUGAAUUUUAUUUUACUUGUCACACCUGUCUUAAUAAACAACAGAGGAUUGAGCAUCA
B18: chr7:111727939:111728040:-|3pUTR|ENSG00000128512|unk|FALSE|unique (ssRNA)
RNA: GGGAGUUCUACAGUCCGACGAUCAAGUGGUAAAUAGUGAUAAAGACUCCUUUUGUACCUUUUUAUGUUCACUUUUUUUUAUAUAGUUUAAUCUUAAAACCAAUACGAUAUUGUCAAACGAUACAAUGUGUGACAAUGUUGUAUCAACAGAGGAUUGAGCAUCA
B19: chr7:123541454:123541562:-|3pUTR|ENSG00000128609|unk|FALSE|unique (ssRNA)
RNA: GGGAGUUCUACAGUCCGACGAUCUCCAUAGUGUCAUUUUAUUUUAGUCAUUAUUGAAUUAUACCAUUUACUCUGUUUUCUUAUAGUCUUAAUUUUAUUAUAUUUUGUUGUUACUGUAUUAUAUUUGAAAACCUUCAAAUUAGACAACAGAGGAUUGAGCAUCA
B20: chr5:159157431:159157536:-|3pUTR|ENSG00000145860|unk|FALSE|bound_elsewhere (ssRNA)
RNA: GGGAGUUCUACAGUCCGACGAUCCAAAAAGUGUUUUUCAGACCUCGGUAUUCCUAAUGUGGGAUGUGACUUUAUUUUAUUUUUAGUAGCAAAUUUGGAUGUAGACUGACAGACAUAGCUGAAUGUCUUAAUAAAUUUAAAUUUCAACAGAGGAUUGAGCAUCA
B21: chr10:117282838:117282939:-|3pUTR|ENSG00000165650|unk|FALSE|bound_elsewhere (ssRNA)
RNA: GGGAGUUCUACAGUCCGACGAUCCCCCUUGUGUUAUUUUUCUUCCUCUUGGUUUUUGAAUUAGUGUUAAAUAGAAUACUGUCUAGAUUCUUAAAAUAUUUUCAUUUCCAUCAUGGUUAUAACAAAUUUGCUGCAUGCCCAAACCAACAGAGGAUUGAGCAUCA
B22: chr7:111727939:111728040:-|3pUTR|ENSG00000128512|unk|total|mutant (ssRNA)
RNA: B18 RNA with U34C, A35C, U83C, A84C
B23: chr6:11183298:11183399:-|3pUTR|ENSG00000111859|msi1|total|mutant (ssRNA)
RNA: GGGAGUUCUACAGUCCGACGAUCACAUUUCACAUUUUUAAAACCAAAUGUUCAAUCUGUAUUACUCUUUGCCGUCUUGUAUGCCGAGGCUAUUUUUAAAUCAUUAAAUUUUCCGAUCUCUGUUUUCACCGCCACUGGGUUUUCCAACAGAGGAUUGAGCAUCA
B24: chr19:811491:811550:+|3pUTR|ENSG00000011304|msi1_unk|FALSE|overlapping (ssRNA)
RNA: GGGAGUUCUACAGUCCGACGAUCUAGCAAUAUUUCCAGUUGACCAAAUAUUCUAAUCUUUUUUCAUUUAUAUGCAAAAGAAAUAGUUUUAAGUAACUUUUUAUAGCAAGAUGAUACAAUGGUAUGAGUGUAAUCUAAACUUCCCAACAGAGGAUUGAGCAUCA
B25: chr5:159157431:159157536:-|3pUTR|ENSG00000145860|unk|total|mutant (ssRNA)
RNA: B20 RNA with U83C, A84C, U86C, A87C, U101C, A102C, U115C, A116C
B26: ENSG00000033178:stop:overlap|stop_codon|ENSG00000033178|stop_codon|NA|stop_codon (ssRNA)
RNA: GGGAGUUCUACAGUCCGACGAUCCUAUUGAAAUUUAUGGCUGUCCGAAUAUUUGUUUGUUAAUACAUAAGUGUUCUGUAUAUUAGUAUUCUCUUAUCCUUCACAUCCAGCUUUGCUACUCUGUGGCAUUAGACAACUUUUUUCCAACAGAGGAUUGAGCAUCA
B27: chr7:123541454:123541562:-|3pUTR|ENSG00000128609|unk|total|mutant (ssRNA)
RNA: B19 RNA with U28C, A29C, U44C, A45C, U83C, A84C, U140C, A141C

The test concerns the target T1, UNK ZnF1-6 (called full-length) (human, UniProt Q9C0B0 30-357).
T1 sequence: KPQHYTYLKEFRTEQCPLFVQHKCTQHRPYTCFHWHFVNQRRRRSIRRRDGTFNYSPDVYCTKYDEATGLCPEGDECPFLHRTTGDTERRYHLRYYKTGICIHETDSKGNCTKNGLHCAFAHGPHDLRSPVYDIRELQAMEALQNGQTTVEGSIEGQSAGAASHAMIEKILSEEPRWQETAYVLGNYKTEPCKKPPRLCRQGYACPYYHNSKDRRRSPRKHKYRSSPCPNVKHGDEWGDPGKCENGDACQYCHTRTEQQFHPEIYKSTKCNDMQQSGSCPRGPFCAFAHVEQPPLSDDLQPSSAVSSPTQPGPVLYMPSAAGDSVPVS
Briefly: nsRBNS (natural sequence RNA bind-n-seq); RBNS binding buffer (assumed for nsRBNS): 25 mM Tris pH 7.5, 150 mM KCl, 3 mM MgCl2, 0.01% Triton X-100, 500 ug/ml BSA, 20 U/ml SUPERase-In, 4 C; UNK is unkempt and MSI1 is Musashi-1; names of the RNAs are library labels; protein concentration not given here; high values mean tight binding.
B1: the binding signal is 0.695 enrichment R.
In turn, B2 yielded a binding signal of 1.88 enrichment R.
The figure for B3 is 5.33 enrichment R; for B4 it is 0.785 enrichment R; for B5 it is 0.372 enrichment R.
The figure for B6 is 0.765 enrichment R; for B7 it is 1.72 enrichment R; for B8 it is 8.52 enrichment R.
B9 registered a binding signal of 2.41 enrichment R.
The figure for B10 is 14.2 enrichment R.
The figure for B11 is 9.28 enrichment R.
The figure for B12 is 0.381 enrichment R.
For the molecule B13, the binding signal is 0.393 enrichment R.
The figure for B14 is 0.896 enrichment R.
B15 displayed a binding signal of 0.431 enrichment R.
B16 displayed a binding signal of 0.596 enrichment R.
The figure for B17 is 0.564 enrichment R; for B18 it is 21.5 enrichment R.
For B19, the binding signal is 150 enrichment R.
The figure for B20 is 11.8 enrichment R.
The figure for B21 is 3.48 enrichment R.
On to B22, for which the binding signal came out at 2.33 enrichment R.
The figure for B23 is 1.08 enrichment R.
As to B24, the binding signal worked out at 0.832 enrichment R.
B25 displayed a binding signal of 0.813 enrichment R.
In turn, B26 showed a binding signal of 0.919 enrichment R.
In the case of B27, the binding signal stood at 17 enrichment R.
